Screening results deposited in PubChem BioAssay by National Center for Advancing Translational Sciences (NCATS).
FLuc modulator: qHTS profiling assay for firefly luciferase inhibitor/activator using purifed enzyme and Km concentrations of substrates (counterscreen for miR-21 project). purified FLuc, Km substrates, luminescence inhibition. Potency, µM (highest dose often 57.5 µM), without a hit: at the highest dose activity change, negative = inhibition, actives largely listed as inhibitors. 360,000 tested, 6.9% active;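 note: plate controls were vehicle for no effect and reference inhibitor for full effect; nearly all actives have a fitted effect of over 55% in size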
Target sequence (P08659 whole entry, looked up): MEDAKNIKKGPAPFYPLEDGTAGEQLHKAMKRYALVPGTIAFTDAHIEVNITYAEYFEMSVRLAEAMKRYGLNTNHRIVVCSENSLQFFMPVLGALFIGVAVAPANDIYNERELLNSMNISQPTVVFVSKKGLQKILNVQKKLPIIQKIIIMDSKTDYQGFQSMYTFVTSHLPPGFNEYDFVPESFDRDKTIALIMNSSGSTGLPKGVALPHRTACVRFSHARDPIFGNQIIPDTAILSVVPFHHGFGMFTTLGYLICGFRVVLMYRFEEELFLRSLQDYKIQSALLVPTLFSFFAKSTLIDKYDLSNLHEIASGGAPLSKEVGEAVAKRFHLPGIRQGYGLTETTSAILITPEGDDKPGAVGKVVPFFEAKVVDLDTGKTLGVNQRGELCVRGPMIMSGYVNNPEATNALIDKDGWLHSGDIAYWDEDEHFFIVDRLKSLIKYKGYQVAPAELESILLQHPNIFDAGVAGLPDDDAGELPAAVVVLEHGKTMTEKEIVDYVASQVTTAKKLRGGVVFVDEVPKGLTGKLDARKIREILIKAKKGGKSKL
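Purified P. pyralis luciferase (10nM final) with 10uM D-luciferin and 10uM ATP (Km levels) in 50mM Tris acetate pH 7.5, 10mM Mg acetate, 0.01% Tween-20, 0.05% BSA; qHTS 6-point titration, ~60 µM downward; luminescence read.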
NPC1 prom act: qHTS Assay for NPC1 Promoter Activators. Huh7 NPC1 promoter luciferase reporter, 24 h. 320,000 tested, 2.4% active. AID 485313, 2010. Potency, µM (highest dose often 9.22 µM), inactives show at the highest dose activation, usual class: activators; note: % of control where 0% means no effect; nearly all actives have a fitted effect of over 60% in size
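Luminescence from an NPC1 promoter-driven luciferase reporter in stably transfected Huh7 cells was measured after 24 h compound treatment at 37 °C, followed by 10 min ambient incubation with luciferase detection reagent.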
SMN2 splice enh: qHTS Assay for Enhancers of SMN2 Splice Variant Expression; HEK293 SMN2-luciferase splicing reporter, luminescence, 30-36 h; Potency, µM (titrated, usually from 46.1 µM), inactives show at the highest dose activity change, positive = activation, actives largely listed as activators; 210,000 tested, 2.8% active; AID 1458, 2008; note: % of control where 0% means no effect; nearly all actives have a fitted effect of over 55% in size
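qHTS luciferase splicing reporter: luminescence rises when SMN2 exon 7 is included in transfected HEK293 cells. Compound exposure lasted 30-36 h at 37C, with 4.5 mM final sodium butyrate as control, followed by a ONE-Glo read.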
Rab9 prom act: qHTS Assay for Rab9 Promoter Activators; 320,000 tested, 2.8% active; Potency, µM (doses to about 9.22 µM), for the others: at the highest dose activation, negative = inhibition, hits mostly activators; Huh7 Rab9 promoter-luciferase reporter, luminescence, 24 h; note: % of control where 0% means no effect; nearly all actives have a fitted effect of over 60% in size
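Cell-based reporter: Huh7 stable for Rab9 promoter-driven luciferase, plated in reduced-serum medium with 10% FBS at 1500 cells/well, compound-treated 24 h at 37 °C, luminescence read after 10 min reagent.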
ELG1 genotox: qHTS screen for small molecules that induce genotoxicity in human embryonic kidney (HEK293T) cells expressing luciferase-tagged ELG1 | AID 504466, 2011 | Potency, µM (top dose mostly 46 µM), without a hit: top-dose activity change, positive = activation, usual class: activators | 330,000 tested, 1.3% active | HEK293T ELG1-luciferase reporter, luminescence, 16 h; note: % of control where 0% means no effect; nearly all actives have a fitted effect of over 60% in size
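DMSO vehicle served as control against compound-treated ELG1-luciferase HEK293T cells; exposure lasted 16 hr at 37 °C and 5% CO2, followed by ONE-Glo luminescence detection after 30 min.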
Luc counter: Counterscreen for Luciferase (Kinase-Glo TM) Inhibition; Luciferin 4-monooxygenase (Photuris pensylvanica), Q27757; Kinase-Glo luciferase, ATP luminescence, 8 min; Potency, µM (titrated, usually from 38.3 µM), without a hit: at the top dose activity change, negative = inhibition, hits mostly inhibitors; 200,000 tested, 0.28% active; note: % is set by controls: 0 for no effect and ±100 for the full control effect; nearly all actives have a fitted effect of over 60% in size
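Substrate mix (final 50 mM imidazole pH 7.2, 50 mM KCl, 7 mM MgCl2, 10 uM ATP, 0.01% Tween 20, 0.05% BSA) plus pin-tool compound, then Kinase-Glo detection mix; 8 min ambient, luminescence read.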
* marks the source's active call; other numbers are inactive results; [ ] = another dose, or the depositor's remark. A selection: hits, their analogues and other compounds. The true share with any hit is near 7.4%. Calls come from the whole dose curve; as a rule, active = well fitted curve in the direction sought with a large enough effect; inconclusive = small, poorly fitted or top-dose-only effect, or another doubt; inactive = no such curve, though single readings can be large; an effect the other way counts as inactive or inconclusive. Potency is the fitted concentration of half-maximal effect.

`CC(C)(CO)NC(=O)CCCOc1ccc(Cl)cc1Cl` gave FLuc modulator inconclusive, NPC1 prom act inconclusive, SMN2 splice enh 10µM*, Rab9 prom act inconclusive, ELG1 genotox 11µM* and Luc counter -3%.
`COc1ccc(CNc2nc3ccccc3s2)cc1OC` gave FLuc modulator 24µM*, NPC1 prom act inconclusive, Rab9 prom act inconclusive and ELG1 genotox inconclusive.
Cc1c(Cl)cccc1NC(=O)Nc1nnc(N2CCCCCC2)s1 was read as FLuc modulator 1%.
`O=C(c1ccc(F)cc1)N1CCC(c2ccccc2)C1` (stereo not given) gave FLuc modulator inconclusive, NPC1 prom act 4.5µM*, Rab9 prom act inconclusive and ELG1 genotox inconclusive.
Screening Nc1c(-c2ccccc2)cnc2c(-c3ccccc3)cnn12 returned FLuc modulator 0.24µM*, NPC1 prom act 0.32µM*, Rab9 prom act 0.11µM* and ELG1 genotox 0.73µM*.
COc1cc(C(=O)Nc2ccc(NC(=O)c3ccco3)nc2)cc(OC)c1OC was read as FLuc modulator 0%, NPC1 prom act -2%, SMN2 splice enh 9%, Rab9 prom act 9%, ELG1 genotox 0% and Luc counter 0%.
For COc1ccc(NC(=O)C2CCCO2)c(OC)c1 (stereo not given) the results were FLuc modulator -2%, NPC1 prom act -1%, Rab9 prom act 17% and ELG1 genotox 0%.
COc1cccc2c1OC(=O)CC2c1ccccc1C (stereo not given) was read as Luc counter 2%[39.9 µM].
`CCN(CC)c1ccc(C(=O)NNC(=O)CN2C(=O)NC(C)(c3ccccc3)C2=O)cc1` (stereo not given) gave FLuc modulator 5.4µM*, NPC1 prom act 2%, Rab9 prom act -2% and ELG1 genotox 8%.
O=C(N/N=C(\c1ccccc1)c1ccccn1)c1cccc([N+](=O)[O-])c1 was read as FLuc modulator 0%, NPC1 prom act -25%, SMN2 splice enh -108%, Rab9 prom act -7%, ELG1 genotox inconclusive and Luc counter -1%.
`COc1ccccc1N1CCN(CCCNC(=O)c2cnn(-c3ccccc3)c2C2CCN(C(=O)OC(C)(C)C)CC2)CC1` gave FLuc modulator -1%.
Cc1cc(C(=O)COC(=O)c2ccc[nH]c2=O)c(C)n1-c1ccccc1F was read as FLuc modulator 1.5µM*, NPC1 prom act 0.32µM*, Rab9 prom act 0.4µM* and ELG1 genotox inconclusive.
O=C(Nc1nc2ccc(Br)cc2s1)c1ccco1 was read as FLuc modulator 3µM*, NPC1 prom act 1.3µM*, Rab9 prom act 0.63µM* and ELG1 genotox inconclusive.
Screening COc1ccc2ccccc2c1/C=N/NC(=O)c1ccccc1F returned FLuc modulator 21µM*, NPC1 prom act 2%, Rab9 prom act -2% and ELG1 genotox 0%.
CCc1ccccc1NC(=O)C(=O)NCCCN1CCOCC1 was read as FLuc modulator -3% and SMN2 splice enh -1%.
Screening O=C1c2cccc3cccc(c23)C(=O)N1Cc1ccco1 returned FLuc modulator -1%, NPC1 prom act 0%, SMN2 splice enh 0%, Rab9 prom act -6%, ELG1 genotox 1% and Luc counter 1%.
Screening N/C(=N\OC(=O)c1ccc(Cl)cc1)c1ccccn1 returned FLuc modulator 0.076µM*, NPC1 prom act 0.56µM*, SMN2 splice enh 7.1µM*, Rab9 prom act 1.4µM*, ELG1 genotox inconclusive and Luc counter 6.3µM*.
COc1ccc(C(=O)N2CCc3ccc(NC(=O)c4ccccn4)cc3C2)cc1F was read as FLuc modulator 21µM*, NPC1 prom act inconclusive, Rab9 prom act 27% and ELG1 genotox -16%.
For CCOC(=O)C(C(=O)Nc1nc2ccccc2s1)C1CCCCC1 (stereo not given) the results were FLuc modulator -1%, NPC1 prom act 4%, SMN2 splice enh -20%, Rab9 prom act 2%, ELG1 genotox -1% and Luc counter 7%.
`Cc1cc(C(=O)CSc2nnc(-c3ccc(OC(F)F)cc3)o2)c(C)n1Cc1cccs1` gave FLuc modulator 0%, NPC1 prom act -4%, SMN2 splice enh 12%, Rab9 prom act -3%, ELG1 genotox 0% and Luc counter -1%.
COC(=O)c1sccc1NC(=O)Nc1cccc(C)c1C was read as FLuc modulator -18%, NPC1 prom act 1%, Rab9 prom act 3% and ELG1 genotox 2%.
For CCOC(=O)c1n[nH]c2ccccc12 the results were FLuc modulator 2%, NPC1 prom act -4%, SMN2 splice enh -5%, Rab9 prom act -3%, ELG1 genotox 0% and Luc counter 2%.
`N#C/C(=C\c1ccc2c(c1)OCCO2)C(=O)NC1CCCCC1` gave FLuc modulator 4.8µM*, NPC1 prom act -3%, Rab9 prom act 5%, ELG1 genotox inconclusive and Luc counter 2%.
Screening O=C1C=C(Nc2nc(C(=O)O)cc(=O)[nH]2)c2ccccc2C1=O returned SMN2 splice enh -4%[9.22 µM] and Luc counter 0%[7.66 µM].
Screening Cc1cccn2c(=O)c(C(=O)N3CCN(c4ccccc4)CC3)cnc12 returned FLuc modulator 1%.
For COc1ccccc1OCCNC(=O)c1ccc2c(c1)CCC2 the results were FLuc modulator 15µM*, NPC1 prom act inconclusive, Rab9 prom act inconclusive and ELG1 genotox 13µM*.
Screening O=C(Nc1ccc(NC(=O)c2ccccc2F)cn1)c1ccco1 returned FLuc modulator 1.9µM*, NPC1 prom act 0.32µM*, Rab9 prom act 0.56µM* and ELG1 genotox inconclusive.
`COC(=O)c1sccc1NC(=O)Nc1cccc(C)c1` gave FLuc modulator 4.8µM*, NPC1 prom act 2%, Rab9 prom act 2% and ELG1 genotox inconclusive.
O=C(NCc1ccccc1)C1CCN(S(=O)(=O)Cc2ccccc2)CC1 was read as FLuc modulator -5%.
